We go through 57 compounds from PubChem BioAssay (NCATS).

The structures appear in SMILES notation. Inconclusive results are not listed. Entries that show only a call come without a potency. Unmarked numbers belong to inactive results. Calls of active or inactive are those of the source. Calls follow the shape of the dose curve; as a rule, active = well fitted inhibition curve with a large enough effect; inconclusive = small, poorly fitted or top-dose-only effect; inactive = flat fitted curve, though single readings scatter. Numbered stars: 1 amine (or outer) side, 2 acyl side, 3 side chain; on linkers, the order of the positions; unused ones are H or OH. Bridge positions count the residues as written; N and C are the ends. Square brackets hold non-standard residues; d marks the D form. Peptide text beside a SMILES is read from it. I, II: the chains in the order shown. Actinocin(9to1) = Cc1c2oc3c(C)ccc(C(=O)[*:1])c3nc-2c(C(=O)[*:2])c(N)c1=O; NMeV = CN[C@H](C(=O)O)C(C)C; Sar = CNCC(=O)O

For assay [1], the target named is Glutathione peroxidase 1 (Homo sapiens) (UniProt P07203). As to the kind of experiment: Primary qHTS Assay for Inhibitors of Recombinant Selenoprotein Glutathione Peroxidase 1 (GPX1) (AID 1845191). Also: potency is read from the fitted curve at half-maximal effect. The method, boiled down: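 10 nM GPX1 + cpd, 30 min RT; start w/ 1 mM GSH, 0.5 mM cumene hydroperoxide, 0.5 mM NADPH, 100 nM GR, 0.01% BSA; buffer 50 mM Tris-HCl pH 7.5, 2 mM EDTA, 150 mM NaCl; Fl 340/450, 0 & 15 min.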
Chain of Glutathione peroxidase 1 (Homo sapiens) (P07203 whole entry, looked up): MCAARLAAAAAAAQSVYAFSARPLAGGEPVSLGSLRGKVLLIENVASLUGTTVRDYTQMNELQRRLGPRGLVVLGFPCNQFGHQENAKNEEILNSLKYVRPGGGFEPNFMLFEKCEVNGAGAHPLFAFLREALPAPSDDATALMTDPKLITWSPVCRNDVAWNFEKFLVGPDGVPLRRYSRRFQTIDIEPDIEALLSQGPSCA

In assay [2] the target is Phospholipid hydroperoxide glutathione peroxidase GPX4 (Homo sapiens) (UniProt P36969). As to the kind of experiment: Primary qHTS Assay for Inhibitors of Recombinant Selenoprotein Glutathione Peroxidase 4 (GPX4) (AID 1845192). The method, boiled down: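 NADPH consumption, followed by fluorescence at 340/450 nm between 0 and 15 min, reports GPX4 activity via coupled glutathione reductase (100 nM). Enzyme 200 nM was pre-exposed to compound 30 min; 0.5 mM cumene hydroperoxide and 1 mM GSH served as substrates.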
Chain of Phospholipid hydroperoxide glutathione peroxidase GPX4 (Homo sapiens) (P36969 whole entry, looked up): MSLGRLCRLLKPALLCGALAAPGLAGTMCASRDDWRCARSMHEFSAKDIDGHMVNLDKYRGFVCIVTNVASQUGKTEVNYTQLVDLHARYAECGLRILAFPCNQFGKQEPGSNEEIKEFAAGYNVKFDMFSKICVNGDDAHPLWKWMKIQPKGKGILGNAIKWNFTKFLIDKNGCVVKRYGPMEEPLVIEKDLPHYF
A general note: In qHTS, concentration-response curves come from the screen itself.
Also: nearly all actives have a fitted effect of over 65% in size.

In the case of `O=C(O)CNC(=O)c1ccccc1`, the Potency result in assay [1] is “inactive”.

As to `c1ccc(-c2ccc(C(c3ccccc3)n3ccnc3)cc2)cc1` (stereo unspecified), the Potency entry in assay [1] was “inactive”.

`C[C@]12CCC(=O)C=C1CC[C@H]1[C@@H]3CC[C@](O)(C(=O)CO)[C@@]3(C)C[C@H](O)[C@@]12F`: the Potency result in assay [1] and in assay [2] was “inactive” throughout.

Turning to `COc1cc(N)c(Cl)cc1C(=O)NC1CCN(CCCOc2ccc(F)cc2)CC1OC` (stereo unspecified), in assay [1], the Potency entry was “inactive”.

As to `C=C(CC)C(=O)c1ccc(OCC(=O)O)c(Cl)c1Cl`, the Potency entry in assay [1] and in assay [2] was “inactive” throughout.

In the case of `CCCCOc1ccc(OCCCN2CCOCC2)cc1`, the Potency result in assay [1] was “inactive”.

For the compound `C/C=C(/C(=C/C)c1ccc(O)cc1)c1ccc(O)cc1`, the Potency result in assay [1] is “inactive”.

Consider `COc1cc2c(cc1OC)[C@@H]1CC(=O)[C@@H](CC(C)C)CN1CC2`, for which, in assay [1], the Potency entry was “inactive”.

Take `C[C@H]1[C@H](NC(=O)/C(=N/OC(C)(C)C(=O)O)c2csc(N)n2)C(=O)N1S(=O)(=O)O` (stereo in doubt): the Potency entry in assay [1] and in assay [2] was “inactive” each time.

Consider `C[C@@H](CN(C)C)CN1c2ccccc2Sc2ccccc21`, for which the Potency result in assay [1] and in assay [2] was “inactive” in each case.

Turning to `O=C1OC2(c3ccc(O)cc3Oc3cc(O)ccc32)c2ccccc21`, the Potency result in assay [1] is “inactive”.

Turning to `CC(=O)Oc1ccc(C(c2ccc(OC(C)=O)cc2)c2ccccn2)cc1`, the Potency result in assay [1] and in assay [2] was “inactive” throughout.

As to `O=C1c2ccccc2C(=O)C1c1ccccc1`, the Potency entry in assay [1] is “inactive”.

With `CN1CCCC(CC2c3ccccc3Sc3ccccc32)C1` (stereo unspecified), the Potency result in assay [1] and in assay [2] was “inactive” in each case.

Take `COc1cc2c(cc1OC)C(=O)C(CC1CCN(Cc3ccccc3)CC1)C2` (stereo unspecified): the Potency result in assay [1] is “inactive”.

With `O=C1OC(c2ccc(O)cc2)(c2ccc(O)cc2)c2ccccc21`, in assay [1], the Potency result is “inactive”.

As to `CCn1cc(C(=O)O)c(=O)c2cnc(N3CCCC3)nc21`, in assay [1], the activity, negative = inhibition was -13.1% [at 9.52 µM].

For the compound `CC(=O)[C@H]1CC[C@H]2[C@@H]3C[C@H](C)C4=CC(=O)CC[C@]4(C)[C@H]3[C@@H](O)C[C@]12C`, the Potency result in assay [1] and in assay [2] was “inactive” throughout.

In the case of `NC(=O)c1cc[n+](CC2=C(C(=O)[O-])N3C(=O)[C@@H](NC(=O)Cc4cccs4)[C@H]3SC2)cc1`, the Potency in assay [1] was 10.1 µM (active).

Consider `Cc1cc(O)c(C(C)C)cc1Cl`, for which the Potency entry in assay [1] and in assay [2] was “inactive” each time.

Consider `CCOC(=O)[C@H](CCc1ccccc1)N[C@@H](C)C(=O)N1Cc2ccccc2C[C@H]1C(=O)O`, for which the Potency result in assay [1] was “inactive”.

In the case of `CC[N+](CC)(CCNC(=O)C(=O)NCC[N+](CC)(CC)Cc1ccccc1Cl)Cc1ccccc1Cl`, the Potency result in assay [1] and in assay [2] was “inactive” each time.

For the compound `Oc1c(I)cc(Cl)c2cccnc12`, the Potency entry in assay [1] was “inactive”.

On to `N[C@@H](CCC(=O)N[C@@H](CS)C(=O)NCC(=O)O)C(=O)O`, for which the Potency entry in assay [1] and in assay [2] was “inactive” throughout.

In the case of `C[C@H]1C[C@H]2[C@@H]3CCC4=CC(=O)C=C[C@]4(C)[C@@]3(Cl)[C@@H](O)C[C@]2(C)[C@@]1(O)C(=O)CO`, in assay [1], the Potency entry was “inactive”.

For `CCOC(=O)n1ccn(C)c1=S`, the Potency result in assay [1] and in assay [2] was “inactive” each time.

As to `CCN(CCCCOC(=O)c1ccc(OC)c(OC)c1)C(C)Cc1ccc(OC)cc1` (stereo unspecified), the Potency result in assay [1] and in assay [2] was “inactive” throughout.

As to `CC(C)(CO)[C@@H](O)C(=O)NCCCO`, the Potency entry in assay [1] and in assay [2] was “inactive” in each case.

As for `COc1cc(/C=C/C(=O)O[C@H]2CC[C@]34C[C@]35CC[C@]3(C)[C@@H]([C@H](C)CCC=C(C)C)CC[C@@]3(C)[C@@H]5CC[C@H]4C2(C)C)ccc1O`, the Potency result in assay [1] was “inactive”.

On to `CC(C)=CCC1C(=O)N(c2ccccc2)N(c2ccccc2)C1=O`, for which the Potency result in assay [1] and in assay [2] was “inactive” in each case.

Consider `CCOC(=O)/C=C(C)/C=C/C=C(C)/C=C/c1c(C)cc(OC)c(C)c1C`, for which the Potency result in assay [1] and in assay [2] was “inactive” in each case.

In the case of `CCOc1ccc(NC(=O)CC(C)O)cc1` (stereo unspecified), the Potency entry in assay [1] is “inactive”.

As for `CC1(C)O[C@@H]2[C@@H](CO[C@@]3(COS(N)(=O)=O)OC(C)(C)O[C@@H]23)O1`, the Potency result in assay [1] and in assay [2] was “inactive” in each case.

On to `CC(=O)OCC(=O)NCCCOc1cccc(CN2CCCCC2)c1`, for which the Potency result in assay [1] is “inactive”.

In the case of `CN(C)CCOc1ccccc1Cc1ccccc1`, the Potency result in assay [1] and in assay [2] was “inactive” throughout.

Consider `CCOC(=O)OC(C)OC1=C(C(=O)Nc2ccccn2)N(C)S(=O)(=O)c2ccccc21` (stereo unspecified), for which the Potency result in assay [1] and in assay [2] was “inactive” in each case.

Turning to `O=C1OCCN1/N=C/c1ccc([N+](=O)[O-])o1`, the Potency entry in assay [1] and in assay [2] was “inactive” in each case.

With `OC[C@H]1O[C@@H](n2cnc3c(=S)nc[nH]c32)[C@H](O)[C@@H]1O`, the Potency result in assay [1] and in assay [2] was “inactive” in each case.

On to `Oc1c(I)cc(I)c2cccnc12`, for which the Potency entry in assay [1] and in assay [2] was “inactive” each time.

As for `Cc1c2oc3c(C)ccc(C(=O)N[C@@H]4C(=O)N[C@H](C(C)C)C(=O)N5CCC[C@H]5C(=O)N(C)CC(=O)N(C)[C@@H](C(C)C)C(=O)O[C@@H]4C)c3nc-2c(C(=O)N[C@@H]2C(=O)N[C@H](C(C)C)C(=O)N3CCC[C@H]3C(=O)N(C)CC(=O)N(C)[C@@H](C(C)C)C(=O)O[C@@H]2C)c(N)c1=O` (I: T[dV]P[Sar][NMeV] / II: T[dV]P[Sar][NMeV]; ester I:1-I:C, II:1-II:C; linker I:N-II:N via Actinocin(9to1)), the Potency entry in assay [1] and in assay [2] was “inactive” in each case.

In the case of `OCc1ccccc1O`, the Potency result in assay [1] and in assay [2] was “inactive” in each case.

Turning to `CCN(CCCc1ccccc1)CCCc1ccccc1`, the Potency result in assay [1] and in assay [2] was “inactive” each time.

On to `CCOc1ccc(Cc2nccc3cc(OCC)c(OCC)cc23)cc1OCC`, for which the Potency result in assay [1] and in assay [2] was “inactive” in each case.

Take `COCc1c(C(C)C)nc(C(C)C)c(/C=C/[C@@H](O)C[C@@H](O)CC(=O)O)c1-c1ccc(F)cc1`: the Potency entry in assay [1] and in assay [2] was “inactive” in each case.

Take `CCCSS/C(CCO)=C(\C)N(C=O)Cc1cnc(C)nc1N`: the Potency entry in assay [1] and in assay [2] was “inactive” throughout.

Turning to `CC[C@@H](CO)NCCN[C@@H](CC)CO`, the Potency result in assay [1] and in assay [2] was “inactive” throughout.

With `CCCC(=O)Nc1ccc(OCC(O)CNC(C)C)c(C(C)=O)c1` (stereo unspecified), the Potency entry in assay [1] and in assay [2] was “inactive” throughout.

Consider `Cc1ccnc(NS(=O)(=O)c2ccc(N)cc2)n1`, for which the Potency result in assay [1] and in assay [2] was “inactive” each time.

Turning to `NCCCC[C@H](N[C@@H](CCc1ccccc1)C(=O)O)C(=O)N1CCC[C@H]1C(=O)O`, the Potency entry in assay [1] and in assay [2] was “inactive” in each case.

`O=C(CCCN1CCC(O)(c2ccc(Br)cc2)CC1)c1ccc(F)cc1`: the Potency result in assay [1] and in assay [2] was “inactive” in each case.

Regarding `CC1(C)O[C@@H]2C[C@H]3[C@@H]4C[C@H](F)C5=CC(=O)CC[C@]5(C)[C@H]4[C@@H](O)C[C@]3(C)[C@]2(C(=O)CO)O1`, the Potency entry in assay [1] and in assay [2] was “inactive” each time.

As to `CCCCCC=CCC=CCCCCCCCC(=O)OCC`, the Potency result in assay [1] and in assay [2] was “inactive” throughout.

For the compound `C#C[C@]1(O)CC[C@H]2[C@@H]3CCC4=CC(=O)CC[C@@H]4[C@H]3CC[C@@]21C`, the Potency entry in assay [1] and in assay [2] was “inactive” in each case.

As for `CC(=O)Nc1c(I)cc(I)c(C(=O)O)c1I`, the Potency result in assay [1] and in assay [2] was “inactive” each time.

`CN(C(=O)CN(CCO)CC(=O)N(C)C(C)(C)Cc1ccccc1)C(C)(C)Cc1ccccc1`: the Potency entry in assay [1] and in assay [2] was “inactive” each time.

Turning to `CN1CCN(CCCN2c3ccccc3Sc3ccc(S(=O)(=O)N(C)C)cc32)CC1`, the Potency result in assay [1] and in assay [2] was “inactive” in each case.

Consider `CCN(CC)C(=O)N1CCN(C)CC1`, for which the Potency result in assay [1] and in assay [2] was “inactive” throughout.
